Data from PubChem BioAssay (EPA / NIEHS).
Where “and” joins values, the source holds several entries; their conditions need not be identical. Identical values can stand only once. A structure can be active in one record and inactive in another. Calls of active or inactive are those of the source. The calls were made as follows: active = hit-call score of the fitted dose curve at least 0.9, where 1 is the maximum; inactive = score below 0.9.

How the values were obtained:
[1] = BSK_CASM3C_SRB: Viability Assessment in the BioMAP Diversity Plus: CASM3C Assay (AID 2283050); details: primary human coronary artery smooth muscle cells;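 also: total protein by SRB staining as cytotoxicity measure in parallel cultures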
[2] = read-out: Thrombomodulin, THBD (gene 7056); test: BSK_CASM3C_Thrombomodulin: BioMAP Diversity Plus: CASM3C Assay for Thrombomodulin Biomarker Activity (AID 2283051); details: primary human coronary artery smooth muscle cells; actives raise or lower the signal;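 also: thrombomodulin protein level measured by ELISA 24 h after dosing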
[3] = read-out: Tissue Factor, F3 (gene 2152); test: BSK_CASM3C_TissueFactor: BioMAP Diversity Plus: CASM3C Assay for Tissue Factor Biomarker Activity (AID 2283052); details: primary human coronary artery smooth muscle cells; actives raise or lower the signal;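 also: cell surface tissue factor protein level read by ELISA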
[4] = read-out: Interferon-gamma inducible Protein 10 (IP10), CXCL10 (gene 3627); test: BSK_hDFCGF_IP10: BioMAP Diversity Plus: hDFCGF Assay for Interferon-gamma inducible Protein 10 (IP10) Biomarker Activity (AID 2283053); details: primary human foreskin fibroblasts; actives raise or lower the signal
Method in brief: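 Primary foreskin fibroblasts, human; 24 h compound exposure; IP-10 by ELISA; bidirectional fit vs DMSO.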

[5] = read-out: Urokinase-type plasminogen activator receptor (uPAR), PLAUR (gene 5329); test: BSK_CASM3C_uPAR: BioMAP Diversity Plus: CASM3C Assay for Urokinase-type plasminogen activator receptor (uPAR) Biomarker Activity (AID 2283054); details: primary human coronary artery smooth muscle cells; actives raise or lower the signal;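 also: cell-surface uPAR protein level quantified by ELISA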
[6] = read-out: Vascular cell adhesion molecule 1 (VCAM1), VCAM1 (gene 7412); test: BSK_CASM3C_VCAM1: BioMAP Diversity Plus: CASM3C Assay for Vascular cell adhesion molecule 1 (VCAM1) Biomarker Activity (AID 2283055); details: primary human coronary artery smooth muscle cells; actives raise or lower the signal;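 also: VCAM-1 protein level quantified by ELISA on the cells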
[7] = read-out: Collagen III, COL3A1 (gene 1281); test: BSK_hDFCGF_CollagenIII: BioMAP Diversity Plus: hDFCGF Assay for Collagen III Biomarker Activity (AID 2283056); details: primary human foreskin fibroblasts; actives raise or lower the signal
Method in brief: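 Response relative to DMSO, fitted in both directions, reflects ELISA-measured collagen III in human primary skin fibroblasts 24 h after compound addition.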

[8] = read-out: Epidermal growth factor receptor (EGFR), EGFR (gene 1956); test: BSK_hDFCGF_EGFR: BioMAP Diversity Plus: hDFCGF Assay for Epidermal growth factor receptor (EGFR) Biomarker Activity (AID 2283057); details: primary human foreskin fibroblasts; actives raise or lower the signal
Method in brief: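 hDFCGF system, primary human foreskin fibroblasts; compound 24 h; EGFR measured by ELISA; DMSO = negative control/baseline; bidirectional fitting.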

[9] = read-out: Interleukin-8 (IL8), CXCL8 (gene 3576); test: BSK_hDFCGF_IL8: BioMAP Diversity Plus: hDFCGF Assay for Interleukin-8 (IL8) Biomarker Activity (AID 2283058); details: primary human foreskin fibroblasts; actives raise or lower the signal
Method in brief: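 Fibroblast monolayers (human foreskin, hDFCGF) received test chemical for 24 h before ELISA detection of IL-8; either increases or decreases relative to DMSO count as activity.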

[10] = BSK_hDFCGF_Proliferation: Cell Proliferation Assessment in the BioMAP Diversity Plus: hDFCGF Assay (AID 2283059); details: primary human foreskin fibroblasts;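 also: curves fitted for both rise and fall of signal versus DMSO baseline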
Method in brief: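 Total protein read at 560 nm after 0.1% SRB staining of TCA-fixed human skin fibroblasts, […]. Activity is fitted in both directions relative to DMSO as baseline.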

[11] = read-out: Macrophage colony-stimulating factor (MCSF), CSF1 (gene 1435); test: BSK_hDFCGF_MCSF: BioMAP Diversity Plus: hDFCGF Assay for Macrophage colony-stimulating factor (MCSF) Biomarker Activity (AID 2283060); details: primary human foreskin fibroblasts; actives raise or lower the signal
Method in brief: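 fibroblasts (human foreskin, primary), 24 h post-dose; M-CSF by ELISA; bidirectional fit, DMSO = baseline.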

[12] = BSK_hDFCGF_SRB: Viability Assessment in the BioMAP Diversity Plus: hDFCGF Assay (AID 2283061); details: primary human foreskin fibroblasts;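 also: cells exposed to compound for 24 h before the read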
Method in brief: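 SRB-based viability read on primary human skin fibroblasts at 24 h: TCA fixation, 0.1% dye, 560 nm. Gain or loss of signal is fitted against the DMSO negative control.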

[13] = read-out: TIMP metallopeptidase inhibitor 1 (TIMP1), TIMP1 (gene 7076); test: BSK_hDFCGF_TIMP1: BioMAP Diversity Plus: hDFCGF Assay for TIMP metallopeptidase inhibitor 1 (TIMP1) Biomarker Activity (AID 2283062); details: primary human foreskin fibroblasts; actives raise or lower the signal
Method in brief: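 Bidirectional curve fitting against DMSO baseline yielded this endpoint, based on ELISA detection of TIMP-1 in primary human foreskin fibroblasts exposed to compound for 24 h.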

[14] = read-out: Monokine induced gamma interferon (MIG), CXCL9 (gene 4283); test: BSK_hDFCGF_MIG: BioMAP Diversity Plus: hDFCGF Assay for Monokine induced gamma interferon (MIG) Biomarker Activity (AID 2283063); details: primary human foreskin fibroblasts; actives raise or lower the signal
Method in brief: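 Endpoint derived by bidirectional fitting relative to DMSO; MIG quantified via ELISA in primary human foreskin fibroblasts harvested 24 h after dosing.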

[15] = read-out: Matrix Metallopeptidase 1 (MMP1), MMP1 (gene 4312); test: BSK_hDFCGF_MMP1: BioMAP Diversity Plus: hDFCGF Assay for Matrix Metallopeptidase 1 (MMP1) Biomarker Activity (AID 2283064); details: primary human foreskin fibroblasts; actives raise or lower the signal
Method in brief: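 Primary human foreskin fibroblasts exposed to chemicals for 24 h; MMP1 measured by ELISA. Cytotoxicity tracked by SRB staining in parallel cultures; bidirectional fit relative to DMSO.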

[16] = read-out: Plasminogen activator inhibitor-1 (PAI1), SERPINE1 (gene 5054); test: BSK_hDFCGF_PAI1: BioMAP Diversity Plus: hDFCGF Assay for Plasminogen activator inhibitor-1 (PAI1) Biomarker Activity (AID 2283066); details: primary human foreskin fibroblasts; actives raise or lower the signal
Method in brief: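 Primary dermal fibroblasts (human foreskin), hDFCGF system; compound 24 h; PAI-1 by ELISA; bidirectional fit vs DMSO control.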

[17] = read-out: Intercellular Adhesion Molecule 1 (ICAM1), ICAM1 (gene 3383); test: BSK_KF3CT_ICAM1: BioMAP Diversity Plus: KF3CT Assay for Intercellular Adhesion Molecule 1 (ICAM1) Biomarker Activity (AID 2283067); details: primary human keratinocytes with fibroblasts; actives raise or lower the signal
Method in brief: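 Bidirectional curve fitting against a DMSO baseline was applied to ICAM-1 ELISA signal from primary human skin co-cultures harvested 24 h after treatment, with SRB staining of parallel wells for overt cytotoxicity.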

[18] = read-out: Interferon-gamma inducible Protein 10 (IP10), CXCL10 (gene 3627); test: BSK_KF3CT_IP10: BioMAP Diversity Plus: KF3CT Assay for Interferon-gamma inducible Protein 10 (IP10) Biomarker Activity (AID 2283068); details: primary human keratinocytes with fibroblasts; actives raise or lower the signal
Method in brief: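 Human keratinocyte plus foreskin fibroblast primary co-culture exposed to test chemical for 24 h; IP-10 measured by ELISA. Concentration-response fitted bidirectionally against DMSO control as baseline.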

[19] = BSK_KF3CT_SRB: Viability Assessment in the BioMAP Diversity Plus: KF3CT Assay (AID 2283069); details: primary human keratinocytes with fibroblasts;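 also: total protein by sulforhodamine B staining as a cytotoxicity measure; fitted for both signal gain and loss against DMSO baseline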
Method in brief: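 Human keratinocyte and foreskin fibroblast co-culture exposed to chemical for 24 h. Total protein measured in parallel cultures by 0.1% sulforhodamine B staining after 10% TCA fixation, read at 560 nm; bidirectional fit relative to DMSO.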

[20] = read-out: Vascular cell adhesion molecule 1 (VCAM1), VCAM1 (gene 7412); test: BSK_hDFCGF_VCAM1: BioMAP Diversity Plus: hDFCGF Assay for Vascular cell adhesion molecule 1 (VCAM1) Biomarker Activity (AID 2283065); details: primary human foreskin fibroblasts; actives raise or lower the signal;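 also: VCAM-1 protein level quantified by ELISA after 24 h chemical exposure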
Method in brief: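 Measured after 24 h chemical treatment of primary human skin fibroblasts, VCAM-1 was detected by ELISA and concentration-response analysed in both directions versus DMSO vehicle.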

Measured: AC50

O=C(O)C(F)(F)OC(F)(F)C(F)(F)OC(F)(F)C(F)(F)C(F)(F)C(F)(F)F
inactive: [1] | [2] | [3] | [5] | [6] | [8] | [9] | [10] | [12] | [13] | [15] | [16] | [17] | [19]
active: [4] 15.6 µM and 18.7 µM | [7] 22.3 µM and 29.2 µM | [11] 6.97 µM and 30 µM | [12] 10.4 µM | [14] 12 µM and 48.6 µM | [18] 32.2 µM and 30 µM

CC(=O)OCC=C(C)CCC=C(C)CCC=C(C)C
active: [3] 2.51 µM | [7] 4.49 µM | [10] 17.4 µM | [11] 25.9 µM | [13] 26.3 µM | [16] 25.8 µM
not listed: [20]
inactive: all other assays above

C=C1CC/C=C(\C)CC[C@@H]2[C@@H]1CC2(C)C
inactive: [2] | [3] | [5] | [8]
active: [1] 33.2 µM | [4] 30.1 µM | [6] 29 µM | [7] 13.5 µM | [9] 33.9 µM | [10] 6.82 µM | [11] 24.5 µM | [12] 27.7 µM | [13] 27.5 µM | [14] 33900 nM | [15] 29.7 µM | [16] 31.2 µM | [17] 30.3 µM | [18] 25.2 µM | [19] 28.1 µM

c1ccc(Sc2ccccc2)cc1
active: [1] 29.8 µM | [3] 20 µM | [4] 29.3 µM | [6] 20 µM | [7] 29.9 µM | [10] 29.6 µM | [11] 28.1 µM | [12] 39 µM | [13] 25.5 µM | [15] 30.2 µM | [20] 33.2 µM | [16] 20 µM | [19] 35.5 µM
inactive: [2] | [5] | [8] | [9] | [14] | [17] | [18]

O=S1(=O)CC(Cl)(Cl)C(Cl)(Cl)C1
active: [1] 0.82 µM | [2] 7.52 µM | [3] 2.07 µM | [4] 0.961 µM | [5] 1.05 µM | [6] 0.93 µM | [7] 1.35 µM | [10] 0.016 µM | [11] 0.71 µM | [12] 0.845 µM | [13] 0.839 µM | [14] 794 nM | [15] 0.865 µM | [20] 0.613 µM | [16] 0.865 µM | [17] 1.4 µM | [18] 2.65 µM | [19] 1.36 µM
inactive: [8] | [9]

C=C(F)C(=O)OC(C(F)(F)F)C(F)(F)F
active: [12] 38.2 µM
inactive: [1] | [2] | [3] | [4] | [5] | [6] | [7] | [8] | [9] | [10] | [11] | [12] | [13] | [14] | [15] | [16] | [17] | [18] | [19]

c1ccc(OCCOc2ccccc2)cc1
active: [12] 0.15 µM
inactive: [1] | [2] | [3] | [4] | [5] | [6] | [7] | [8] | [9] | [10] | [11] | [12] | [13] | [14] | [15] | [16] | [17] | [18] | [19]

O=C1OC2(c3ccc(O)cc3Oc3cc(O)ccc32)c2ccccc21
active: [10] 20 µM
not listed: [20]
inactive: all other assays above

CC(=O)c1ccc(C)cc1
not listed: [20]
inactive: all other assays above

C=C(C)C(=O)OCCC(F)(F)C(F)(F)C(F)(F)C(F)(F)C(F)(F)C(F)(F)C(F)(F)C(F)(F)F
not listed: [20]
inactive: all other assays above

C=CC(=O)OCC(CO)(COC(=O)C=C)COC(=O)C=C
active: [1] 1.61 µM | [2] 4.58 µM | [3] 1.25 µM | [4] 0.016 µM | [5] 0.501 µM | [6] 0.206 µM | [7] 0.016 µM | [9] 3.97 µM | [10] 0.016 µM | [11] 0.0377 µM | [12] 0.0163 µM | [13] 0.016 µM | [14] 17.7 nM | [15] 0.146 µM | [16] 0.0266 µM | [17] 0.682 µM | [18] 1.08 µM | [19] 0.592 µM
inactive: [8]
